In PubChem BioAssay (NCI):
The panel holds about 83,000 compounds, 20% with a hit somewhere; the sample as a whole holds those more often.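 Values shown are percent growth following 48 h exposure of cells in 96-well plates to a single concentration of compound; below 10 was considered active.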 The source made the active and inactive calls.

Columns and labels:
Assay in all cases: NCI-60 one-dose screen, 48 h (100 = growth as untreated, 0 = no growth, -100 = all killed)
[1] = system: HCT-15 colon; conditions: 10 µM unless noted
[2] = system: HT29 colon; conditions: 10 µM unless noted
[3] = system: SNB-75 CNS; conditions: 10 µM unless noted
[4] = system: SNB-19 CNS; conditions: 10 µM unless noted
[5] = system: U251 CNS; conditions: 10 µM unless noted
[6] = system: PC-3 prostate; conditions: 10 µM unless noted
[7] = system: SK-MEL-5 melanoma; conditions: 10 µM unless noted
[8] = system: UACC-62 melanoma; conditions: 10 µM unless noted
[9] = system: LOX IMVI melanoma; conditions: 10 µM
[10] = system: SK-MEL-28 melanoma; conditions: 10 µM unless noted
[11] = system: SK-MEL-2 melanoma; conditions: 10 µM unless noted
[12] = system: EKVX NSCLC; conditions: 10 µM unless noted
[13] = system: SN12C renal; conditions: 10 µM unless noted
[14] = system: UO-31 renal; conditions: 10 µM unless noted
[15] = system: TK-10 renal; conditions: 10 µM unless noted
[16] = system: ACHN renal; conditions: 10 µM unless noted
[17] = system: CAKI-1 renal; conditions: 10 µM unless noted
[18] = system: A498 renal; conditions: 10 µM unless noted
[19] = system: CCRF-CEM leukemia; conditions: 10 µM unless noted
[20] = system: MOLT-4 leukemia; conditions: 10 µM unless noted

Measured: growth

CCCCSc1nc(Nc2ccc(C(C)=O)cc2)c(C#N)c(-c2ccc(OC)cc2)n1
active: [15] -3.09% | [16] 2.58%
inactive: [1] 74.9% | [2] 78.5% | [3] 93% | [4] 61.8% | [5] 10.2% | [6] 90.8% | [7] 90.1% | [8] 96.2% | [9] 39.7% | [10] 91% | [11] 114% | [12] 65.1% | [13] 27.9% | [14] 14.5% | [17] 34% | [18] 59.7% | [19] 100% | [20] 88%

C#CCOc1cc(N(CC)CC)ccc1C(C(=O)NC(C)(C)C)N(C(=O)C1CCc2cc(F)ccc2O1)c1ccc(Br)cc1 (configuration not stated)
inactive: [1] 65.4% | [2] 77.3% | [3] 98.9% | [4] 91.5% | [5] 87.2% | [6] 38.8% | [7] 81% | [8] 61% | [9] 35.9% | [10] 80.2% | [11] 110% | [12] 55.3% | [13] 76.9% | [14] 51% | [15] 116% | [16] 83.2% | [17] 58.7% | [18] 135% | [19] 63.6% | [20] 21.8%

Cc1ccc(C2CC(c3ccc(S(=O)(=O)NCCNc4nc(Nc5ccc(F)cc5)nc(N(C)C)n4)cc3)=Nc3c(N)nc(N)nc3N2)cc1 (configuration not stated)
inactive: [1] 29.1% | [3] 77.7% | [4] 60.4% | [5] 47.3% | [6] 33.5% | [7] 29.1% | [8] 63.7% | [10] 59.8% | [11] 76.9% | [12] 62.7% | [13] 74.2% | [14] 67.4% | [15] 96.5% | [16] 61% | [17] 76.9% | [18] 89.2% | [19] 18.4%
active: [2] -14.3% | [9] 6.81% | [20] 4.77%

CN(C)c1nc(NCCNS(=O)(=O)c2ccc(C3=Nc4c(N)nc(N)nc4NC(c4ccc(Cl)cc4)C3)cc2)nc(Nc2ccc(F)cc2)n1 (configuration not stated)
inactive: [1] 32% | [3] 53.2% | [4] 34.5% | [5] 27.5% | [6] 31.3% | [8] 25.6% | [10] 38.9% | [12] 43.3% | [13] 47.1% | [14] 81.1% | [15] 79.6% | [16] 73.8% | [17] 72.4% | [18] 76.5% | [19] 14%
active: [2] -41.4% | [7] -48.7% | [9] -56.4% | [11] -2.74%

CC1(C)CC[C@]2(C(=O)O)CC[C@]3(C)C(=CCC4[C@@]5(C)C[C@@H](O)[C@@H]6OC(c7cccc(Br)c7)OC[C@@]6(C)C5CC[C@]43C)C2C1 (some centres not stated)
inactive: [1] 20.7% | [2] 21.5% | [3] 85.1% | [4] 47.1% | [5] 22.9% | [6] 25.3% | [7] 41.3% | [8] 55.5% | [9] 16.5% | [10] 74.2% | [11] 65.8% | [12] 27.8% | [13] 46.3% | [14] 30.3% | [15] 35.4% | [16] 19.4% | [17] 39.4% | [18] 69.5% | [19] 27.5% | [20] 13.2%

O=C(Cn1nc(-c2ccccc2)ccc1=O)N/N=C/c1ccc(N2CCOCC2)cc1
inactive: [1] 97.2% | [2] 113% | [3] 96.4% | [4] 89.9% | [5] 93.2% | [6] 102% | [7] 92.4% | [8] 83.7% | [9] 102% | [10] 104% | [11] 98.1% | [12] 95.3% | [13] 94.9% | [14] 75.8% | [15] 103% | [16] 95.7% | [17] 90.8% | [18] 84% | [19] 92.5% | [20] 98.1%

Cc1ccc(C(=O)NN2C(=O)/C(=C/C=C/c3ccc([N+](=O)[O-])o3)SC2=S)cc1
active: [1] -66.1% | [2] -74.3% | [3] -85% | [4] -100% | [5] -98.9% | [6] -15.1% | [7] -100% | [8] -92.4% | [9] -90.9% | [10] -94.3% | [11] -89.8% | [12] -97% | [13] -89.3% | [14] -100% | [15] -98.3% | [16] -100% | [17] -100% | [18] -73.3%

COc1ccc(/C=C2\C(=N)N=C(SCc3nc4ccccc4[nH]3)NC2=O)cc1
inactive: [1] 104% | [2] 116% | [3] 103% | [4] 104% | [5] 101% | [6] 122% | [7] 101% | [8] 103% | [9] 98.3% | [10] 118% | [11] 114% | [12] 109% | [13] 103% | [14] 77.8% | [15] 149% | [16] 109% | [17] 92.8% | [18] 119% | [19] 94.9% | [20] 104%

O=C(CCN1C(=O)/C(=C/c2ccc(F)cc2)SC1=S)N1CCOCC1
inactive: [1] 55.3% | [2] 78.7% | [3] 98.3% | [4] 87.6% | [5] 89.1% | [6] 106% | [7] 83.2% | [8] 47.6% | [9] 40.2% | [10] 72.9% | [11] 65.9% | [12] 87.2% | [13] 53% | [14] 51.1% | [15] 85.6% | [16] 63.6% | [17] 88.4% | [18] 72.5% | [19] 66.6% | [20] 84%

C#CCOc1ccc(/C=N/Nc2nc(-c3ccc(Cl)cc3)cs2)cc1OC
active: [7] 6.66%
inactive: [1] 45.7% | [2] 69.3% | [3] 80.1% | [4] 74.6% | [5] 64.6% | [6] 29.9% | [8] 54.7% | [9] 58.6% | [10] 79.5% | [11] 38% | [12] 59.5% | [13] 67.7% | [14] 52.5% | [15] 131% | [16] 68.6% | [17] 52.6% | [18] 69.8% | [19] 36.2% | [20] 21.7%

CN(C)c1nc(NCCNS(=O)(=O)c2ccc(C3=Nc4c(N)nc(N)nc4NC(c4ccc(F)cc4)C3)cc2)nc(Nc2ccc(F)cc2)n1 (configuration not stated)
active: [9] -40% | [19] 8.67% | [20] 6.56%
inactive: [1] 44.7% | [2] 10% | [3] 58.6% | [4] 46.1% | [5] 31.6% | [6] 18.9% | [7] 21.3% | [8] 45.2% | [10] 55.4% | [11] 58.7% | [12] 47.5% | [13] 42.7% | [14] 82.9% | [15] 65.9% | [16] 77.1% | [17] 64.4% | [18] 53.3%

C#C[C@]1(O)CC[C@H]2[C@@H]3CC=C4c5sc(-c6ccc(O)c(O)c6)nc5CC[C@]4(C)[C@H]3CC[C@@]21C
active: [1] -82.2% | [2] -80.2% | [3] -81.4% | [4] -89.4% | [5] -94.3% | [6] -58.9% | [7] -98.4% | [8] -74.7% | [9] -92.9% | [10] -80.3% | [11] -97.9% | [12] -74.4% | [13] -89.5% | [14] -93.8% | [15] -44.9% | [16] -88.9% | [17] -51.2% | [18] -88.5% | [19] -27.9% | [20] -48%

CCCCn1c(O)c(N=Nc2nc(-c3cc4ccccc4oc3=O)cs2)c2cc(Br)ccc21
inactive: [1] 102% | [2] 112% | [3] 102% | [4] 95.3% | [5] 101% | [6] 97.4% | [7] 98.3% | [8] 93.5% | [9] 94.7% | [10] 104% | [11] 116% | [12] 97.1% | [13] 101% | [14] 85% | [15] 115% | [16] 106% | [17] 102% | [18] 103% | [19] 104% | [20] 107%

Cc1cccc(Nc2nc3ccccc3nc2/C=C/c2ccc(F)cc2)c1
inactive: [1] 95.6% | [2] 86.4% | [3] 91.9% | [4] 92.8% | [5] 94% | [6] 89.1% | [7] 88% | [8] 74.7% | [9] 101% | [10] 101% | [11] 98.3% | [12] 83.7% | [13] 90.9% | [14] 67.9% | [15] 151% | [16] 89.9% | [17] 79.9% | [18] 112% | [19] 97.1% | [20] 80.9%

COC(OC)C1=C(C)OC(N)=C(C#N)C12C(=O)Nc1ccccc12 (configuration not stated)
inactive: [1] 94.6% | [2] 102% | [3] 103% | [4] 97% | [5] 99.4% | [6] 92.8% | [7] 92.4% | [8] 81.1% | [9] 28.4% | [10] 85% | [11] 96.2% | [12] 99.7% | [13] 93.3% | [14] 70.3% | [15] 161% | [16] 84.9% | [17] 108% | [18] 125% | [19] 54.6% | [20] 95.9%
